Assay results taken from PMC8159961, “Exploring protein hotspots by optimized fragment pharmacophores” (Nature Communications, 2021).
Values without a mark were called inactive. No rule for the calls is given here.

target: histone methyltransferase SET domain containing 2 (SETD2) (Homo sapiens, UniProt Q9BYW2); assay: primary screen, binary call; higher = more effect of the substance
Protocol: The Chemiluminescence assay evaluates SETD2 specific tri -methylation activity towards histone H3K36. The kit consist s of recombinant SETD2, S-adenosylmethionine and a specific H3K36me3 antibody and was performed according to the manufacturer’s protocol (Catalo g- No. 52060, https://bpsbioscience.com/setd2 -chemiluminescent-assay-kit-52060). Values were blank corrected and normalized . Enzymatic activities were calculated relative to the positive control of the kit (full enzymatic activity) and to the known SET doma in inhibitor Sinefungin28 used as negative control (complete enzymatic activity inhibition). Compounds used were diluted in DMSO.

Sequence of histone methyltransferase SET domain containing 2 (SETD2) (Q9BYW2 whole entry, looked up, the tested form may be a part): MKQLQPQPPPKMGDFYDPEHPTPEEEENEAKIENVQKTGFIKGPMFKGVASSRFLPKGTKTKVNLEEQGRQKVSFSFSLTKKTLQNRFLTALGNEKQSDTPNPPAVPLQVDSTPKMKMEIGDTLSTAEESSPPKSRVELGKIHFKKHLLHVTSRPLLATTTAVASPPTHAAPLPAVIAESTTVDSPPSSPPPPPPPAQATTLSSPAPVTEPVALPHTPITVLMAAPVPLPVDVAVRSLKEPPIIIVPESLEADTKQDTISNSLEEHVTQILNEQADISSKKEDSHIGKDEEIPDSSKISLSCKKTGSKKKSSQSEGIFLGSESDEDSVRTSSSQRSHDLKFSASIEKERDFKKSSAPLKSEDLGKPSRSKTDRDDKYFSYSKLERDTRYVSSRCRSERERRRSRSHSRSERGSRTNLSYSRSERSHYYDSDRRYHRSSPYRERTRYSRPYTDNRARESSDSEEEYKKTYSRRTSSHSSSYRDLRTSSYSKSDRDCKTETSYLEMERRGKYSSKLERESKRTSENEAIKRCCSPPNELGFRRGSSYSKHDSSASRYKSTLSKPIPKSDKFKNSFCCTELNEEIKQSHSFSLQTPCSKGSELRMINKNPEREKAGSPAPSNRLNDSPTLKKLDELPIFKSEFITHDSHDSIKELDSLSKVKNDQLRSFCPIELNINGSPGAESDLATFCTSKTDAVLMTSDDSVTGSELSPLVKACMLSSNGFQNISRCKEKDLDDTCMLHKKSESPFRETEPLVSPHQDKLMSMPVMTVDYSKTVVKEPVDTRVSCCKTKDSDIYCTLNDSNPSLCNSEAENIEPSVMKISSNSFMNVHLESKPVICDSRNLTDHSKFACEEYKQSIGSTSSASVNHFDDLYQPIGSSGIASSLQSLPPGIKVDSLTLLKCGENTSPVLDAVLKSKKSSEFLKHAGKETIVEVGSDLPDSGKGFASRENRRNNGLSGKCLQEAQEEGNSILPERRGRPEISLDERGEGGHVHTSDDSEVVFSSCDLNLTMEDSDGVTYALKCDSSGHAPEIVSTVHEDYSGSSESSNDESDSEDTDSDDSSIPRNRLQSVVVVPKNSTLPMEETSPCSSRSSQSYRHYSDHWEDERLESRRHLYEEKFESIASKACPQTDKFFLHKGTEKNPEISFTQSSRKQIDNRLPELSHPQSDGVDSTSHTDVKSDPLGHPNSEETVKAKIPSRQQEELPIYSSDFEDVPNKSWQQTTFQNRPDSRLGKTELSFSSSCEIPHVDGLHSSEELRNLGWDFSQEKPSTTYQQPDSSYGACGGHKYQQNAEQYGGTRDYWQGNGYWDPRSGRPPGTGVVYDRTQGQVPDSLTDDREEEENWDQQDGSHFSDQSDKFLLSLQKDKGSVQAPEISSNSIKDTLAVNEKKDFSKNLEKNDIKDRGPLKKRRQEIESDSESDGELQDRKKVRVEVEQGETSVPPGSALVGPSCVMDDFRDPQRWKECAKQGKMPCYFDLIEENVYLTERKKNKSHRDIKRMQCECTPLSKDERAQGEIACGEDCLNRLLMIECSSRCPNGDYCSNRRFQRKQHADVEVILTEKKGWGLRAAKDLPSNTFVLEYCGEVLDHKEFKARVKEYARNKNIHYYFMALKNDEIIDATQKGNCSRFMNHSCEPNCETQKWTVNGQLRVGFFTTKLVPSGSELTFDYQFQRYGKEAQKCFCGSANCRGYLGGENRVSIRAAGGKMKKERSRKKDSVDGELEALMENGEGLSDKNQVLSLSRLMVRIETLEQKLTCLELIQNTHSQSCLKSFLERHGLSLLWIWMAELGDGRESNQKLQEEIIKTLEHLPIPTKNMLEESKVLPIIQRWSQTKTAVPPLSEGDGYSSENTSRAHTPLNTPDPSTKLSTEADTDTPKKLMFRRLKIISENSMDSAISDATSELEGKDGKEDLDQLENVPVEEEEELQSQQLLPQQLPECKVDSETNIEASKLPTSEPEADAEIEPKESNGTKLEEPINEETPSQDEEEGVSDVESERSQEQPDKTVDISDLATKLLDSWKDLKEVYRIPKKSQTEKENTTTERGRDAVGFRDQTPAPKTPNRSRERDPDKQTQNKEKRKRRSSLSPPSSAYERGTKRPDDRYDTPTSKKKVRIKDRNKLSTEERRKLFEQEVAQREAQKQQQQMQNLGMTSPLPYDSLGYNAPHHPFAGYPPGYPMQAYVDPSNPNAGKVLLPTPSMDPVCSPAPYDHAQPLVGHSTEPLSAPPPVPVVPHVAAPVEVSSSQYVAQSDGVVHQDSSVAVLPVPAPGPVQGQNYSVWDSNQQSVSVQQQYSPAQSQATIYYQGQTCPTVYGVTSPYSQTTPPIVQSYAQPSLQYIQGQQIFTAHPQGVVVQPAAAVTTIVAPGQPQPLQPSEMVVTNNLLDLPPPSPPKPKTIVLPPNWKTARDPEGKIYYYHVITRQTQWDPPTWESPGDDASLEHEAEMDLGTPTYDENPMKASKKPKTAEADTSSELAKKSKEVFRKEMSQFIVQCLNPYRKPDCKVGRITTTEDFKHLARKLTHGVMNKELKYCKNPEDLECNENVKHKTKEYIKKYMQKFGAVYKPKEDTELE

| Compound | SETD2 |
| --- | --- |
| O=C(O)c1ccc(CN2CCOCC2)cc1 | 0 |
| CN1CC(=O)NC1=O | 0 |
| Cn1c(N)nc2ccccc21 | 1 (active) |
| O=C(O)c1cccc(Nc2ncccn2)c1 | 0 |
| O=C1CCN(c2ccncc2)CC1 | 0 |
| CCn1cnc2ccccc21 | 0 |
| c1ccc2oc(C3CCCNC3)nc2c1 (stereo not shown) | 0 |
| CS(=O)(=O)c1ccc(N2CCNCC2)cc1 | 0 |
| N#CC1CCS(=O)(=O)C1 (stereo not shown) | 0 |
| CCN(CC)c1cccc(C)c1 | 0 |
| O=C1NC(=O)C2(CCc3ccccc32)N1 (stereo not shown) | 0 |
| O=C1CCN(c2ccccn2)CC1 | 0 |
| COc1ccccc1C1CCNCC1 | 0 |
| Oc1ccc(-n2cncn2)cc1 | 0 |
| N#Cc1ccc(C(=O)N2CCOCC2)cc1 | 0 |
| Cc1ccc(-c2ccc(O)cc2)cc1 | 0 |
| N#Cc1ccc2ncsc2c1 | 0 |
| N#CCCN1CCc2ccccc21 | 0 |
| COC(=O)c1c(C)nc(C2CC2)[nH]c1=O | 0 |
| c1ccc(Nc2nncs2)cc1 | 0 |

| Compound | SETD2 |
| --- | --- |
| CCCN1C(=O)CC(=O)NC1=S | 0 |
| O=C(O)c1cnc(-c2ccccc2)s1 | 0 |
| O=C(NC1CC1)c1ccccc1O | 0 |
| c1ccc(-c2ccncc2)cc1 | 0 |
| O=c1ccc2c([nH]1)CCCC2 | 0 |
| O=C1NC2(CCCC2)Nc2ccccc21 | 0 |
| O=C(CN1CCNCC1)c1ccccc1 | 0 |
| Oc1ccc(C2CCNCC2)cc1 | 0 |
| C1=C[C@H]2O[C@@H]1c1ccccc12 | 0 |
| O=C1CCC(=O)N(c2ccccc2)N1 | 0 |
| COc1cccc(NC2=NCCCCC2)c1 | 0 |
| COc1ccc(CN2CCNCC2)cc1F | 0 |
| Oc1cnc(-c2ccccc2)nc1 | 0 |
| Cc1nccn1Cc1cccc(C#N)c1 | 0 |
| CN(C)c1cc(CN)ccn1 | 0 |
| Cc1cc(N)no1 | 0 |
| Oc1ccccc1N1CCCCC1 | 0 |
| CS(=O)(=O)Nc1ccc(C(=O)O)cc1 | 1 (active) |
| CC1(C)OC(=O)c2cc(Br)c(O)cc2O1 | 0 |
| Oc1nnc(-c2ccccc2)o1 | 0 |
